PubChem BioAssay (NCATS)
“And” between values parts separate entries of the source, which are not always exact repeats. Identical values can stand only once. Results filed as inconclusive are left out. The source made the active and inactive calls. Calls come from the whole dose curve; as a rule, active = well fitted inhibition curve with a large enough effect; inconclusive = small, poorly fitted or top-dose-only effect; inactive = flat fitted curve, though single readings scatter.

What was measured:
TAB109 = assay: qHTS profiling for inhibitors of Plasmodium falciparum proliferation (AID 504749);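 note: 0% = DMSO vehicle and full inhibition = artemisinin control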; settings: P. falciparum in erythrocytes, SYBR Green DNA, 72 h; series mostly up to 28.7 µM
How it was run: (§1)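 In a 72 h erythrocytic culture (37 C, humidified, 5% CO2) at 2.5% hematocrit and 0.3% starting parasitemia, compounds were tested; SYBR Green I in detergent lysis buffer stained parasite DNA overnight.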

TAB113 = assay: as above; settings: P. falciparum in erythrocytes, SYBR Green DNA, 72 h; series mostly up to 28.7 µM
How it was run: as §1

TAB165 = assay: as above; settings: P. falciparum in erythrocytes, SYBR Green DNA, 72 h; series mostly up to 28.7 µM
How it was run: as §1

W2 = assay: as above; settings: P. falciparum in erythrocytes, SYBR Green DNA, 72 h; series mostly up to 28.7 µM
How it was run: as §1

KB-3-1 = assay: Cytotoxic Profiling of Annotated Libraries Using Quantitative High-Throughput Screening (AID 1296008); settings: Five cell lines viability, CellTiter-Glo ATP luminescence, 48-72 h; max response: hits give low values; note: % is set by controls: 0 for no effect and ±100 for the full control effect
How it was run: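 Cytotoxicity was measured as CellTiter-Glo ATP luminescence, read after 10 min at room temperature. Compound treatment of the cells lasted 48 or 72 hr at 37 degrees Celsius in a qHTS format.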
Note: nearly all actives have a fitted effect of over 60% in size.

O=C1CN(O)C(c2ccccc2)=c2cc(Cl)ccc2=N1
inactive: Potency (TAB109) | Potency (TAB113) | Potency (TAB165) | Potency (W2) | max response (KB-3-1) -7.95%

C=CCN=C=S
inactive: Potency (TAB109) | Potency (TAB113) | Potency (TAB165) | max response (KB-3-1) -2.35%

O=C1CCO1
inactive: Potency (TAB109) | Potency (TAB113) | Potency (TAB165) | Potency (W2) | max response (KB-3-1) -17.3%

CCCC(=O)OC(C(Cl)(Cl)Cl)P(=O)(OC)OC (stereo unspecified)
inactive: Potency (TAB109) | Potency (TAB113) | Potency (TAB165) | max response (KB-3-1) -2.33%

O=c1ccc2cc(O[C@@H]3O[C@H](CO)[C@@H](O)[C@H](O)[C@H]3O)c(O)cc2o1
inactive: max response (KB-3-1) -2.51%

S=C=S
inactive: Potency (TAB109) | Potency (TAB113) | Potency (TAB165) | Potency (W2) | max response (KB-3-1) -1.39%

CNC(=O)OCC[N+](C)(C)C
inactive: Potency (TAB109) | Potency (TAB113) | Potency (TAB165) | Potency (W2) | max response (KB-3-1) 5.31%

CCC1C(C)=NN=C(c2ccc(OC)c(OC)c2)c2cc(OC)c(OC)cc21 (stereo unspecified)
inactive: Potency (TAB109) | Potency (TAB113) | Potency (TAB165) | max response (KB-3-1) 11.4%

CCCC(C)C1(CC)C(=O)NC(=O)NC1=O (stereo unspecified)
inactive: Potency (TAB109) | Potency (TAB113) | Potency (TAB165) | Potency (W2) | max response (KB-3-1) -12.9%

CC(=O)OO
inactive: Potency (TAB109) | Potency (TAB113) | Potency (TAB165) | Potency (W2) | max response (KB-3-1) 2.94%

CCC(N)Cc1c[nH]c2ccccc12 (stereo unspecified)
inactive: Potency (TAB109) | Potency (TAB113) | Potency (TAB165) | Potency (W2) | max response (KB-3-1) 3.31% and -1.82%

COc1ccc2c3c1O[C@H]1C(=O)CC[C@H]4[C@@H](C2)N(C)CC[C@]314
inactive: Potency (TAB109) | Potency (TAB113) | Potency (TAB165) | max response (KB-3-1) 8.34%

CCC1(c2ccccc2)C(=O)NC(=O)N(C(=O)c2ccccc2)C1=O (stereo unspecified)
inactive: Potency (TAB109) | Potency (TAB113) | Potency (TAB165) | max response (KB-3-1) -9.95%
